Results: PubChem BioAssay (Tox21)
Records with an inconclusive call do not appear. Activity calls are given as the source filed them. Unless noted, calls come from the whole dose curve; as a rule, active = well fitted curve in the direction sought with a large enough effect in the repeat runs; inconclusive = weak or mixed curves; inactive = no such curve, though single readings can be large; an effect the other way counts as inactive or inconclusive.

Columns and labels:
[1] = A CellTox Green Cytotoxicity Assay to monitor cytotoxicity in HEK293 cells - 32 hour (AID 1224881); note: nearly all actives have a fitted effect of over 40% in size; note: potency is the fitted concentration of half-maximal effect
Summary of the method: (§1)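 Fluorescence from a DNA-binding dye excluded by viable cells was measured repeatedly in the same HEK293 wells (600 cells/well) during continuous compound exposure at 37 C. Each assay gives one read point: 0, 8, 16, 24, 32 or 40 h.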

[2] = A CellTox Green Cytotoxicity Assay to monitor cytotoxicity in HepG2 cells - 0 hour (AID 1224882); note: nearly all actives have a fitted effect of over 35% in size
Summary of the method: (§2)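 Real-time cytotoxicity: fluorescence of a cell-impermeant cyanine dye binding DNA of dead HepG2 cells, measured repeatedly (0–40 h) during compound exposure at 37 C. Cells seeded 600/well with reagent, dosed after 5 h.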

[3] = A CellTox Green Cytotoxicity Assay to monitor cytotoxicity in HEK293 cells - 8 hour (AID 1224884); note: nearly all actives have a fitted effect of over 35% in size; note: potency is the fitted concentration of half-maximal effect
Summary of the method: as §1

[4] = qHTS RealTime-Glo MT Cell Viability Assay in HepG2 cells - 16 hour (AID 1224885); note: nearly all actives have a fitted effect of over 50% in size; note: potency is the fitted concentration of half-maximal effect
Summary of the method: (§3)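 Cells + NanoLuc/prosubstrate dispensed (600 cells/well) → 5 h at 37 C/5% CO2 → compounds in DMSO transferred → 40 h incubation at 37 C, luminescence read at 0, 8, 16, 24, 32, 40 h.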

[5] = qHTS RealTime-Glo MT Cell Viability Assay in HEK293 cells - 8 hour (AID 1224887); note: top concentration of the series differs between compounds; nearly all actives have a fitted effect of over 50% in size
Summary of the method: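 Luminescence, which tracks viable cell number through reduction of the prosubstrate to a NanoLuc substrate, was read over continuous 37 C culture. Cells (600/well) were premixed with reagent and rested 5 h before 23 nL of compound in DMSO was pinned.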

[6] = A CellTox Green Cytotoxicity Assay to monitor cytotoxicity in HEK293 cells - 16 hour (AID 1224888); note: nearly all actives have a fitted effect of over 35% in size; note: potency is the fitted concentration of half-maximal effect
Summary of the method: as §1

[7] = qHTS RealTime-Glo MT Cell Viability Assay in HepG2 cells - 0 hour (AID 1224889); note: nearly all actives have a fitted effect of over 50% in size
Summary of the method: as §3

[8] = A CellTox Green Cytotoxicity Assay to monitor cytotoxicity in HepG2 cells - 8 hour (AID 1224890); note: nearly all actives have a fitted effect of over 45% in size; note: potency is the fitted concentration of half-maximal effect
Summary of the method: as §2

[9] = qHTS assay to identify small molecule antagonists of the estrogen receptor alpha (ER-alpha) signaling pathway using the BG1 cell line in the presence of 0.1 nM 17-beta-estradiol - cell viability counter screen (AID 1259241); note: nearly all actives have a fitted effect of over 40% in size
Summary of the method: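 Cells were plated and left 24 hr, compounds in DMSO were pinned in, 17beta-estradiol was added to 0.1 nM final, and after 22 hr CellTiter-Fluor reagent was added for 30 min before fluorescence was read.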

[10] = qHTS assay to identify small molecule antagonists of the androgen receptor (AR) signaling pathway using the MDA cell line in the presence of 0.5 nM R1881 - cell viability counter screen (AID 1259242); note: nearly all actives have a fitted effect of over 45% in size; note: potency is the fitted concentration of half-maximal effect
Summary of the method: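 Live-cell protease activity was measured by CellTiter-Fluor fluorescence after 30 min. Before that, MDA-kb2 MMTV-luciferase cells had 16 hr at 37C without CO2, exposed to test compounds and 0.5 nM R1881 final.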

[11] = qHTS assay to identify small molecule HDAC inhibitors (AID 1259364); note: top concentration of the series differs between compounds; nearly all actives have a fitted effect of over 45% in size
Summary of the method: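 Luminescence read after 30 min room-temperature HDAC-Glo incubation measures cellular class I/II HDAC activity. Compounds were applied for 2 hr at 37 C to HCT-116 wild-type cells seeded the day before.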

[12] = qHTS assay to identify small molecule HDAC inhibitors - cell viability counter screen (AID 1259365); note: series mostly up to about 92 µM; nearly all actives have a fitted effect of over 50% in size
Summary of the method: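 Counter screen in wild-type HCT-116 cells: compounds dissolved in DMSO are pin-transferred onto overnight-plated cells and left 2hr at 37C. ATP-based CellTiter-Glo luminescence then measures viable cells.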

[13] = qHTS assay to identify small molecule antagonists of the sonic hedgehog signaling (Shh) pathway - cell viability counter screen (AID 1259367); note: nearly all actives have a fitted effect of over 55% in size; note: potency is the fitted concentration of half-maximal effect
Summary of the method: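 Conditioned medium drove Shh signaling in 3T3 Gli1-Luc cells exposed to compounds at 37C and 5% CO2. Viability was determined from CellTiter-Fluor fluorescence, with reagent incubated 1 hr after 23 hr of treatment.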

[14] = qHTS assay to identify small molecule agonists of the sonic hedgehog signaling (Shh) pathway (AID 1259368; calls by dose curve;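 note: NIH/3T3-derived 3T3Gli1-Luc cells carrying a stable Gli1-driven firefly luciferase reporter; series mostly up to about 92 µM; nearly all actives have a fitted effect of over 15% in size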)
Summary of the method: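 Luminescence was read after 30 min at room temperature with luciferase reagent. Before that, 3T3Gli1-Luc cells (NIH/3T3 clone, stable Gli1-Luc reporter; 2,000/well) were exposed to compounds for 24 hr at 37C, 5% CO2, compounds being added 4 hr post-plating.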

[15] = qHTS RealTime-Glo MT Cell Viability Assay in HEK293 cells - 24 hour (AID 1224886)
Summary of the method: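 Tox21 10K qHTS, HEK293, 600 cells/well, RealTime-Glo reagent co-dispensed with cells; 5 h preincubation, compound by pintool, 37 C, luminescence at 0–40 h.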

[16] = target: Estrogen receptor (Homo sapiens) (UniProt P03372); test: qHTS assay to identify small molecule antagonists of the estrogen receptor alpha (ER-alpha) signaling pathway using the BG1 cell line in the presence of 0.1 nM 17-beta-estradiol (AID 1259244); note: nearly all actives have a fitted effect of over 50% in size
Summary of the method: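 Luciferase luminescence (ONE-Glo, 30 min at room temperature) was read after 22 hr at 37C exposure to compounds plus 17beta-estradiol at 0.1 nM final. Cells were VM7Luc4E2 with endogenous ER-alpha and an ERE-driven luciferase, pre-cultured 5 days in hormone-depleted medium.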

[17] = qHTS assay to identify small molecule agonists of the sonic hedgehog signaling (Shh) pathway - cell viability counter screen (AID 1259366); note: nearly all actives have a fitted effect of over 50% in size; note: potency is the fitted concentration of half-maximal effect
Summary of the method: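 Cells are plated at 2,000 per well and left 4hr at 37C, 5% CO2 before compound addition. After 23hr of treatment, CellTiter-Fluor reagent is added for 1hr at 37C and fluorescence is measured.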

[18] = qHTS assay to identify small molecule phospholipidosis (PLD) inducers (AID 1259344; active = well fitted curve in the direction sought with a large enough effect; an effect the other way counts as inactive or inconclusive)
Summary of the method: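 After 4 h attachment on collagen I, HepG2 cells were dosed with compound alongside LipidTOX Red, kept 24 h at 37 C, fixed, and imaged for lamellar phospholipid pits.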

[19] = A CellTox Green Cytotoxicity Assay to monitor cytotoxicity in HepG2 cells - 32 hour (AID 1224883); note: nearly all actives have a fitted effect of over 50% in size; note: potency is the fitted concentration of half-maximal effect
Summary of the method: as §2

[20] = target: Androgen receptor (Homo sapiens) (UniProt P10275); test: qHTS assay to identify small molecule antagonists of the androgen receptor (AR) signaling pathway using the MDA cell line in the presence of 0.5 nM R1881 (AID 1259243); note: nearly all actives have a fitted effect of over 50% in size
Summary of the method: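 Luminescent reporter readout (ONE-Glo, 30 min, room temperature) after 16 hr co-treatment of MDA-kb2 cells with test compounds and 0.5 nM R1881 final, at 37C without CO2. The MMTV-driven luciferase responds to both AR and GR.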
% is set by controls: 0 for no effect and ±100 for the full control effect.

Sequence of Estrogen receptor (Homo sapiens) (P03372 whole entry, looked up): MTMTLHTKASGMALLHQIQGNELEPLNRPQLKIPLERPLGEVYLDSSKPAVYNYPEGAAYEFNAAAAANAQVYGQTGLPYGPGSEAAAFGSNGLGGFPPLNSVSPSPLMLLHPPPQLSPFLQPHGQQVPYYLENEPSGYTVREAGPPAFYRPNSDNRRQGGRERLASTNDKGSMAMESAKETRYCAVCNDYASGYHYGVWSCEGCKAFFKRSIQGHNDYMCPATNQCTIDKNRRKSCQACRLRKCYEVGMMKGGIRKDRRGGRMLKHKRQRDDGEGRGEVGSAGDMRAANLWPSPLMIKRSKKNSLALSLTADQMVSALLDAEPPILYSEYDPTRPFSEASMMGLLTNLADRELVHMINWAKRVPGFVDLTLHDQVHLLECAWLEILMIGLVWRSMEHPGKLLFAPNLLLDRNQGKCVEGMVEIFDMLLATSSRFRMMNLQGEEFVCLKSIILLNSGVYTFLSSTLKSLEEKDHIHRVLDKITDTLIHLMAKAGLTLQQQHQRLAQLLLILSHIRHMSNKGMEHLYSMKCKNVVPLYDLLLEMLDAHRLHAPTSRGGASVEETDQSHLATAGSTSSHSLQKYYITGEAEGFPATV
Sequence of Androgen receptor (Homo sapiens) (P10275 whole entry, looked up): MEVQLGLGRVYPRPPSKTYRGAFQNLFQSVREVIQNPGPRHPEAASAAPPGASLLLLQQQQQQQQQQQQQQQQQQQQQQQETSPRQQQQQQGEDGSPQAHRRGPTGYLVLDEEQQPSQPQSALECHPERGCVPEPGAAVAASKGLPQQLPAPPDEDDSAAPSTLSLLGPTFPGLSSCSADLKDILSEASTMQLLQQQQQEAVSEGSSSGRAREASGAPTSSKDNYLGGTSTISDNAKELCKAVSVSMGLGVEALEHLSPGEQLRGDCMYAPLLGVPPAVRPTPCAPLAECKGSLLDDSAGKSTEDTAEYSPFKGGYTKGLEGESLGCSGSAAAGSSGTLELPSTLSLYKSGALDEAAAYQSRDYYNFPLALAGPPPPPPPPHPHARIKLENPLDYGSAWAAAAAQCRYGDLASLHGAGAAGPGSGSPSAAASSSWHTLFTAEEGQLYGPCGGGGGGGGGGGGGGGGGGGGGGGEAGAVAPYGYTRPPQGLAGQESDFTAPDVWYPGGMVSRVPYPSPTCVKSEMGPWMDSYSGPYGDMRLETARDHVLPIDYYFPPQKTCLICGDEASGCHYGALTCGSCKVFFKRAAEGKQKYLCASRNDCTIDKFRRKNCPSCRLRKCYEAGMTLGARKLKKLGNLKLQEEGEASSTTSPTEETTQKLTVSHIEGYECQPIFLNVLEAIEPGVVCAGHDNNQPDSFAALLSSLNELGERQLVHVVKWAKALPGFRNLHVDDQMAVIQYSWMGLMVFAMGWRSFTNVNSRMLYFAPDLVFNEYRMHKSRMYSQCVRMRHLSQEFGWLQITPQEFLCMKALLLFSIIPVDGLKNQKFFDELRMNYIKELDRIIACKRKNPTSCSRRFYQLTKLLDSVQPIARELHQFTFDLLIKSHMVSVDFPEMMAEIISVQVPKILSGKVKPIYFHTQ

O=C(O)c1nc(Cl)c(Cl)c(Cl)c1Cl
inactive: Potency [1] | Potency [2] | Potency [3] | Potency [4] | Potency [5] | Potency [6] | Potency [7] | Potency [8] | Potency [9] | Potency [10] | Potency [11] | Potency [12] | Potency [13] | outcome [14]

O=C(O)C1(C(=O)O)CCC1.[NH2-].[NH2-].[Pt+2]
inactive: Potency [1] | Potency [2] | Potency [3] | Potency [4] | Potency [15] | Potency [5] | Potency [6] | Potency [7] | Potency [8] | Potency [10] | Potency [16] | Potency [11] | Potency [12] | Potency [17] | Potency [13] | outcome [14]

Cc1ccc(N=Nc2c(O)c(C(=O)O)cc3ccccc23)c(S(=O)(=O)O)c1
active: Potency [10] 11.8 µM | Potency [13] 13.3 µM
inactive: Potency [1] | Potency [2] | Potency [3] | Potency [4] | Potency [15] | Potency [6] | Potency [7] | Potency [8] | Potency [11] | Potency [12] | outcome [14]

CCCCCCCCCOS(=O)(=O)O
inactive: Potency [1] | Potency [2] | Potency [3] | Potency [4] | Potency [15] | Potency [7] | Potency [8] | Potency [9] | Potency [10] | Potency [16] | Potency [11] | Potency [12] | Potency [17] | Potency [13] | outcome [14]

CCCCC/C=C\C/C=C\CCCCCCCC(=O)NC(C)c1ccccc1 (stereo not given)
inactive: Potency [1] | Potency [2] | Potency [3] | Potency [4] | Potency [15] | Potency [6] | Potency [8] | Potency [9] | Potency [10] | PLD induction [18] -2.94% [at 7.66 µM] | Potency [12] | outcome [14]

Nc1cccc([N+](=O)[O-])c1
inactive: Potency [1] | Potency [19] | Potency [3] | Potency [4] | Potency [15] | Potency [5] | Potency [7] | Potency [8] | Potency [9] | Potency [10] | Potency [20] | Potency [16] | Potency [11] | Potency [12] | Potency [17] | Potency [13] | outcome [14]

CC1=CC[C@H](C(C)C)C=C1
inactive: Potency [1] | Potency [19] | Potency [4] | Potency [15] | Potency [5] | Potency [6] | Potency [7] | Potency [8] | Potency [9] | Potency [10] | Potency [16] | Potency [11] | Potency [12] | Potency [17] | Potency [13] | outcome [14]

NC(=O)C(c1ccccc1)(c1ccccc1)[C@@H]1CCN(CCc2ccc3c(c2)CCO3)C1
active: Potency [1] 21.3 µM | Potency [19] 23.9 µM | Potency [3] 21.3 µM | Potency [6] 21.3 µM | Potency [8] 21.3 µM
inactive: Potency [4] | Potency [7] | Potency [9] | Potency [10] | Potency [16] | Potency [12] | Potency [13] | outcome [14]

CCCCc1nc2cccnc2n1Cc1ccc(-c2ccccc2-c2nnn[nH]2)cc1
active: Potency [17] 15.4 µM | Potency [13] 17.2 µM
inactive: Potency [1] | Potency [2] | Potency [3] | Potency [4] | Potency [6] | Potency [8] | Potency [10] | Potency [16] | Potency [12] | outcome [14]

CC(C)(O)c1ccc(CNC(=O)c2cccnc2Oc2ccc(F)cc2)cc1
inactive: Potency [1] | Potency [19] | Potency [3] | Potency [4] | Potency [5] | Potency [6] | Potency [8] | Potency [9] | Potency [10] | Potency [12] | Potency [17] | Potency [13] | outcome [14]

C#C[C@]1(O)CC[C@H]2[C@@H]3CCc4cc(OC5CCCC5)ccc4[C@H]3CC[C@@]21C
inactive: Potency [1] | Potency [2] | Potency [3] | Potency [6] | Potency [7] | Potency [9] | Potency [10] | Potency [18] | Potency [11] | Potency [12] | Potency [17] | Potency [13] | outcome [14]

NCCCN1CCOCC1
inactive: Potency [1] | Potency [19] | Potency [3] | Potency [4] | Potency [5] | Potency [6] | Potency [7] | Potency [8] | Potency [9] | Potency [10] | Potency [20] | Potency [16] | Potency [11] | Potency [12] | Potency [17] | Potency [13] | outcome [14]

O=[N+]([O-])c1ccc2[nH]ncc2c1
inactive: Potency [1] | Potency [19] | Potency [3] | Potency [4] | Potency [15] | Potency [5] | Potency [6] | Potency [8] | Potency [10] | Potency [16] | Potency [11] | Potency [12] | Potency [17] | Potency [13] | outcome [14]

CC(C)C[C@H]1C(=O)N2CCC[C@H]2[C@]2(O)O[C@](NC(=O)[C@@H]3C=C4c5cccc6[nH]c(Br)c(c56)C[C@H]4N(C)C3)(C(C)C)C(=O)N12
active: Potency [4] 13.2 µM
inactive: Potency [1] | Potency [2] | Potency [3] | Potency [7] | Potency [8] | Potency [10] | Potency [18] | Potency [11] | Potency [12] | outcome [14]

CCOc1ccc(N)c([N+](=O)[O-])c1
inactive: Potency [1] | Potency [2] | Potency [3] | Potency [4] | Potency [7] | Potency [8] | Potency [10] | Potency [16] | Potency [12] | Potency [17] | Potency [13] | outcome [14]

CCCC(=O)Nc1ccc(O)c(C(C)=O)c1
inactive: Potency [1] | Potency [19] | Potency [3] | Potency [4] | Potency [15] | Potency [5] | Potency [6] | Potency [7] | Potency [8] | Potency [9] | Potency [10] | Potency [16] | Potency [11] | Potency [17] | Potency [13] | outcome [14]
